High-throughput results: PubChem, National Center for Advancing Translational Sciences (NCATS)
SW480 rerep: inducers of DNA re-replication in SW480 colon cancer cells. SW480 DNA re-replication, Hoechst DNA content imaging, 48 h. Potency, µM (titrated, usually from 46.1 µM), without a hit: top-dose re-replication activation, hits mostly activators. actives 1.8% (n = 340,000); further: % of control where 0% means no effect; nearly all actives have a fitted effect of over 55% in size
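Image-based DNA-content assay: after two days of treatment, nuclei were labelled with the DNA dye Hoechst and imaged, and hits were compounds raising the count of nuclei showing high fluorescence intensity.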
MCF10A rerep: inducers of DNA re-replication in MCF 10A breast cells. MCF 10A DNA re-replication, Hoechst nuclear intensity, 48 h. Potency, µM (titrated, usually from 46.1 µM), inactives show top-dose activity, positive = re-replication, hits mostly activators. actives 2.9% (n = 350,000); further: % of control where 0% means no effect; nearly all actives have a fitted effect of over 50% in size
Mito fusion act: inhibitors of mitochondrial division or activators of mitochondrial fusion; S. cerevisiae fusion-defective mutant growth rescue, CellTiterGlo 48 h; Potency, µM (titrated, usually from 46.1 µM), for the others: at the top dose growth rescue (activation), most hits filed as activators; actives 0.23% (n = 320,000); further: % of control where 0% means no effect; nearly all actives have a fitted effect of over 45% in size
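Growth-rescue viability read-out: after 48 h at the non-permissive 37C in glycerol/ethanol YPEG, yeast mitochondrial fusion mutants are measured by CellTiterGlo luminescence; compounds (23 nl pinned per well) restoring growth score as division inhibitors or fusion activators.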
Integrin act MD: activates integrin-mediated alleviation for muscular dystrophy; actives 0.064% (n = 350,000); Potency, µM (series often up to 38.3 µM), for inactives: top-dose activation, actives largely listed as activators; alpha7betagal myoblasts, beta-gal FDG fluorescence, 48 h; AID 624291;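 further: 100% = response of the positive control SU9516; nearly all actives have a fitted effect of over 60% in size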
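alpha7betagal+/- myoblasts (passage 13, 250/well) treated 48 h at 37C with compounds at 1:260 dilution of DMSO stock. Lysed, then beta-galactosidase activity read as FDG fluorescence (ex 480/em 540) after 30 min, with pre-read for autofluorescence.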
AT treatment: potential ataxia-telangiectasia treatment; actives 0.19% (n = 320,000); F2112 A-T fibroblasts, KAP-1 phosphorylation AlphaLISA; neocarzinostatin DNA damage 30 min before lysis; Potency, µM (highest dose often 57.5 µM), without a hit: top-dose activation, hits mostly activators; further: % of control where 0% means no effect; nearly all actives have a fitted effect of over 45% in size
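ATM-like activity read as KAP-1 phosphorylation via AlphaLISA donor/acceptor antibody pairs after lysis and 6 hr at 25C. Cells were ATM-null patient fibroblasts (F2112, hTERT), dosed 60 min, then exposed to the DSB inducer NCS for 30 min.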
The depositor's hits bear a star; [ ] = another dose, or the depositor's remark. Compounds with a hit are over-represented: about 4.2% of the library has one in this group of screens. The call rests on the fitted dose curve; in most records, active means well fitted activation curve with a large enough effect; inconclusive means small, poorly fitted or top-dose-only effect; inactive means no such curve, though single readings can be large or run the other way. Potency means the concentration at half of the fitted maximal effect.

Clc1ccc(-c2nnc(-c3ccccc3Cl)o2)cc1 was read as SW480 rerep 0%, MCF10A rerep 9%, Mito fusion act 3%, Integrin act MD -8% and AT treatment 10%.
Screening CCCn1c(N)c(N(CCOC)C(=O)CSCC(=O)Nc2ccc(OC)cc2)c(=O)[nH]c1=O returned SW480 rerep -6%, MCF10A rerep -2%, Mito fusion act -6%, Integrin act MD -12% and AT treatment 16%.
For Cc1ccn2cc(C34CC5CC(CC(C5)C3)C4)nc2c1 the results were SW480 rerep 21µM*, MCF10A rerep inconclusive, Mito fusion act -1%, Integrin act MD -21% and AT treatment 5%.
`O=C(Nc1ccc2c(c1)C(=O)OC2)c1ccc(F)cc1F` gave SW480 rerep -4%[9.22 µM], MCF10A rerep -9%, Mito fusion act 7%, Integrin act MD -3% and AT treatment -3%.
For CC1(C)Cc2c(c(-c3ccco3)nc3sc4c(NCC5CCCO5)ncnc4c23)CO1 (stereo not drawn) the results were SW480 rerep inconclusive, MCF10A rerep 23µM*, Mito fusion act 4%, Integrin act MD 10% and AT treatment -8%.
`CCOCC(=O)NC1CCc2cc(OC(=O)COCC)c(OC)c(OC)c2-c2ccc(SC)c(=O)cc21` (stereo not drawn) gave SW480 rerep 0.082µM*, MCF10A rerep inconclusive and Integrin act MD -9%.
COc1ccc(C(=O)CSc2nnc(-c3ccco3)c(-c3ccco3)n2)cc1 was read as SW480 rerep 6.5µM*, MCF10A rerep 4%, Mito fusion act 8%, Integrin act MD 23% and AT treatment -1%.
Screening CCOc1ccc(NC(=O)C(Cc2ccccc2)N2C(=O)c3cccc4cccc(c34)C2=O)cc1 (stereo not drawn) returned SW480 rerep 9.2µM*, MCF10A rerep 8.2µM*, Mito fusion act 1%, Integrin act MD -26% and AT treatment 6%.
COc1ccccc1N1C(=NC(=O)C(C)Oc2ccccc2)SC2CS(=O)(=O)CC21 (stereo not drawn) was read as SW480 rerep -13%, MCF10A rerep 1%, Mito fusion act 4%, Integrin act MD 25% and AT treatment -2%.
`COc1ccc(NC(=O)c2ccc(COc3ccccc3Br)o2)cc1OC` gave SW480 rerep 5%, MCF10A rerep 12µM*, Mito fusion act 5%, Integrin act MD 0% and AT treatment 0%.
Screening Cc1nc(C)c(-c2csc(Nc3cccc(O)c3)n2)s1 returned SW480 rerep -1%, MCF10A rerep -10%, Mito fusion act 2%, Integrin act MD -17% and AT treatment 1%.
`COc1ccc(-n2cc(-c3ccc(OC)c(OC)c3)[nH]c2=S)cc1` gave SW480 rerep inconclusive, MCF10A rerep -1%, Mito fusion act -6%, Integrin act MD 17% and AT treatment -3%.
For Cc1ccc(S(=O)(=O)N2CCN(C(=O)COC(=O)C3CCC3)CC2)cc1 the results were SW480 rerep 6.5µM*, MCF10A rerep -1%, Mito fusion act -2%, Integrin act MD -16% and AT treatment 7%.
Cc1ccccc1C(=O)NC(=S)Nc1ccccc1C(F)(F)F was read as SW480 rerep 9%, MCF10A rerep -1%, Mito fusion act -9%, Integrin act MD -18% and AT treatment -1%.
For CC(C)c1nnc(SCC(=O)NC2CCCCC2)n1C the results were SW480 rerep -8%, MCF10A rerep -2%, Mito fusion act -5%, Integrin act MD -19% and AT treatment 1%.
`C/C(=N\NC(=O)c1nn(C)c(C)c1Br)c1ccc(NC(=O)C2CCCC2)cc1` gave SW480 rerep 24%, MCF10A rerep 7%, Mito fusion act 4%, Integrin act MD -2% and AT treatment 6%.
CC1=CC(C)(C)Nc2ccc(OC(=O)CN3C(=O)CCC3=O)cc21 was read as SW480 rerep 4.1µM*, MCF10A rerep -2%, Mito fusion act -1%, Integrin act MD -63% and AT treatment 0%.
`C[C@@H](NCCCc1cccc(C(F)(F)F)c1)c1cccc2ccccc12` gave SW480 rerep inconclusive and MCF10A rerep 21µM*.
`COc1ccccc1-c1cc(C(=O)N/N=C/c2cccs2)c2ccccc2n1` gave SW480 rerep 7%, MCF10A rerep 14µM*, Mito fusion act 18%, Integrin act MD 8% and AT treatment 2%.
`Cc1ccc(Cl)cc1N1CCN(S(=O)(=O)c2ccc3[nH]c(=O)c(=O)[nH]c3c2)CC1` gave SW480 rerep -93%, MCF10A rerep 26%, Mito fusion act 2%, Integrin act MD 14% and AT treatment -2%.
Screening Cc1ccc(C(C[N+](=O)[O-])c2c(N)n(C)c(=O)n(C)c2=O)cc1 (stereo not drawn) returned SW480 rerep 1%, MCF10A rerep 23µM*, Mito fusion act -9%, Integrin act MD inconclusive and AT treatment 10%.
Screening N#C/C(=C(/O)c1cc2ccccc2o1)c1nc2ccccc2s1 returned SW480 rerep inconclusive, MCF10A rerep 8.2µM*, Mito fusion act 5%, Integrin act MD 0% and AT treatment -20%.
`N#Cc1ccccc1NC(=O)CSc1nnc(-c2ccccc2)n1-c1ccccc1` gave SW480 rerep 23µM*, MCF10A rerep inconclusive, Mito fusion act -2%, Integrin act MD -22% and AT treatment 0%.
`CCc1ccccc1NC(=O)CN1CCN(CC(=O)Nc2cc(C)ccc2OC)CC1` gave SW480 rerep -57%, MCF10A rerep inconclusive, Mito fusion act 0%, Integrin act MD inconclusive and AT treatment 3%.
Screening CC1(C)Cc2c(c(-c3ccccc3Cl)[nH]c(=O)c2C#N)CO1 returned SW480 rerep 1%, MCF10A rerep -2%, Mito fusion act -1%, Integrin act MD -16% and AT treatment 1%.
Screening Cc1ccc(S(=O)(=O)Nc2ccc(O)c3ncccc23)cc1 returned SW480 rerep 19%, MCF10A rerep -13%, Mito fusion act -1%, Integrin act MD 5% and AT treatment -6%.
